Data on eight compounds can be found in PubChem BioAssay (Tox21).

Each structure is given as a SMILES string. Results filed as inconclusive are left out. Calls of active or inactive are those of the source. Unless noted, calls come from the whole dose curve.

A short description of assay [1]: Nuclear factor erythroid 2-related factor 2/antioxidant responsive element (Nrf2/ARE) small molecule agonists: luciferase reporter gene qHTS assay in human keratinocytes (AID 1919969). Note: nearly all actives have a fitted effect of over 35% in size. Note: potency is the fitted concentration of half-maximal effect.
Assay [2] concerns the target KiSS-1 receptor (Homo sapiens) (UniProt Q969F8). As to the kind of experiment: Human kisspeptin (KISS1R) small molecule agonists, calcium flux assay in KISS1R-HEK293 cells (AID 1920064; active = well fitted activation curve with a large enough effect in the repeat runs). In short, it runs like this:
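Kinetic calcium assay, 1 s sampling over 3 min at Ex/Em 480/540, in HEK293 cells engineered with human KISS1R; compounds delivered in DMSO after 1 h dye loading.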

Assay [3] can be described thus: G protein-coupled receptor (GPCR) small molecule agonists, calcium flux assay: HEK293 wild type cell line counter screen (AID 1920065). In short, it runs like this:
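Calcium-sensitive dye, loaded 1 h at 37 C into cells cultured 18 h, reports compound-evoked calcium release as fluorescence (Ex/Em 480/540), measured over 3 min. Agonist mode; 15-point titrations, triplicate.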

Assay [4] in a line: p53 small molecule agonists, cell-based qHTS assay with rat liver microsomes (AID 1963578). In short, it runs like this: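 Each plate received p53RE-bla cells, then compound, then rat liver microsomes and NADPH (both 0.5 mg/mL final). Plates were held 16 h at 37 C, and beta-lactamase activity was detected with LiveBLAzer over 2 h.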
The nature of assay [5]: p53 small molecule agonists, cell-based qHTS assay with human liver microsomes: qHTS cell viability counter screen (AID 1963579). Note: nearly all actives have a fitted effect of over 45% in size. An outline of the steps: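 Tox21 library compounds, delivered from DMSO stocks, were tested on p53RE-bla cells together with 0.5 mg/mL human liver microsomes and 0.5 mg/mL NADPH (final) over 16 h at 37 C; CellTiter-Glo luminescence served as the cytotoxicity measure.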

Assay [6] in a line: p53 small molecule agonists, cell-based qHTS assay with rat liver microsomes: qHTS cell viability counter screen (AID 1963580). Note: nearly all actives have a fitted effect of over 45% in size. An outline of the steps: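 In HCT-116 cells carrying a p53 response element-bla reporter, compounds were metabolically activated in situ by rat liver microsomes with NADPH over 16 h. Cell ATP content then served as the cytotoxicity measure.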
(In general: Quantitative high-throughput screening tests each substance at several concentrations.)

Assay [7] can be described thus: p53 small molecule agonists, cell-based qHTS assay: qHTS cell viability counter screen (AID 1963581). Note: nearly all actives have a fitted effect of over 45% in size. An outline of the steps:
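Following 5 h attachment, HCT-116 p53RE-bla cells took up compound for 16 h at 37 C; the reporter was read with B/G FRET substrate (2 h RT), and viability then via CellTiter-Glo ATP luminescence.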

Assay [8] in a line: p53 small molecule agonists, cell-based qHTS assay (AID 1963582; active = well fitted activation curve with a large enough effect in the signal ratio in the repeat runs, not every such curve was filed as active; the % refers to the signal ratio). An outline of the steps: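 In this cell-based concentration-response screen, a p53 response element drives beta-lactamase; cells received DMSO-borne compounds after 5 h culture and were incubated a further 16 h before FRET substrate development.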
Assay [9] addresses 5-hydroxytryptamine receptor 2A (Homo sapiens) (UniProt P28223). As to the kind of experiment: 5-hydroxytryptamine receptor 2A (HTR2A) small molecule antagonists, cell-based qHTS assay (AID 1963586). Note: nearly all actives have a fitted effect of over 45% in size. An outline of the steps: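 Antagonist-mode intracellular calcium assay: DOI (4 nM) added after 5 min compound pre-incubation at room temperature to dye-loaded HTR2A-CHO cells. Fluorescence followed for 3 min, sampled every second.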

Assay [10] has the same target. As to the kind of experiment: 5-hydroxytryptamine receptor 2A (HTR2A) small molecule agonists, cell-based qHTS assay (AID 1963587). Note: nearly all actives have a fitted effect of over 30% in size. Note: potency is the fitted concentration of half-maximal effect. In short, it runs like this: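 HTR2A-CHO cells, plated 18 h at 37 C/5% CO2, dye-loaded 1 h at 37 C; compounds in DMSO added by pin tool (agonist mode). Intracellular calcium flux read as kinetic fluorescence on FDSS over 2 min at 1 s intervals.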

Assay [11] deals with Muscarinic acetylcholine receptor M1 (Homo sapiens) (UniProt P11229). The experiment in a line: Cholinergic receptor muscarinic 1 (CHRM1) small molecule antagonists, cell-based qHTS assay (AID 1963588). Note: nearly all actives have a fitted effect of over 40% in size. An outline of the steps:
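CHRM1-CHO calcium-flux assay, antagonist mode. Cells were seeded 18 h, dye-loaded 1 h at 37 C and given compound for 5 min at RT, then acetylcholine was added at 50nM. FDSS fluorescence was read 3 min; 15 concentrations, three runs.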

For assay [12] the target is unchanged. The experiment in a line: Cholinergic receptor muscarinic 1 (CHRM1) small molecule agonists, cell-based qHTS assay (AID 1963589). Note: nearly all actives have a fitted effect of over 35% in size. An outline of the steps: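 Measures agonist-induced intracellular calcium rise. Stable human CHRM1 CHO line, 1 h dye load at 37 C, compounds from DMSO, kinetic fluorescence read.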
The nature of assay [13]: cAMP Responsive Elements (CRE) small molecule agonists, cell-based qHTS assay (AID 1963590). In short, it runs like this:
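A CRE-responsive beta-lactamase reporter in HEK 293T cells was used. Treatment ran 3 h at 37 C; detection used LiveBLAzer B/G FRET substrate for 2 h at room temperature.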

In assay [14] the target is Beta-2 adrenergic receptor (Homo sapiens) (UniProt P07550). The experiment in a line: Adrenergic beta2 receptor (ADRB2) small molecule antagonists, cell-based qHTS assay (AID 1963592). Note: series mostly up to about 92 µM; nearly all actives have a fitted effect of over 50% in size. In short, it runs like this:
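Cells (CHO, stable ADRB2 overexpression) incubated 18-20hr at 37C; compounds added from DMSO; agonist mix (1nM isoproterenol, 100uM IBMX, 25uM Ro-20-1724) added; 0.5hr RT; d2-cAMP and anti-cAMP-cryptate added; 1hr RT; 665/615 nm read.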

The target is the same in assay [15]. The experiment in a line: Adrenergic beta2 receptor (ADRB2) small molecule agonists, cell-based qHTS assay (AID 1963593).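 For activation: CHO cells stably overexpressing human ADRB2.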 Note: potency is the fitted concentration of half-maximal effect. In short, it runs like this: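 CHO cells stably over-expressing ADRB2 were plated overnight at 37C, then dosed with compounds plus a stimulation mix containing 100uM IBMX and 25uM Ro-20-1724 for 0.5hr at room temperature. cAMP was measured by HTRF competition, 1hr.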

In assay [16] the target is D(2) dopamine receptor (Homo sapiens) (UniProt P14416). As to the kind of experiment: Dopamine D2 receptor (DRD2) small molecule agonists, cell-based qHTS assay (AID 1963594). Note: nearly all actives have a fitted effect of over 35% in size. An outline of the steps:
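HEK293 cells stably expressing DRD2 were cultured 24 h at 37 C, then given Ro20-1724 (0.1 mM final) and compounds for 10 min at room temperature. NKH477 (200nM) was then added for 30 min. cAMP was read by HTRF.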

Assay [17] shares this target. As to the kind of experiment: Dopamine D2 receptor (DRD2) small molecule antagonists, cell-based qHTS assay (AID 1963595; active = well fitted inhibition curve with a large enough effect in the signal ratio in the repeat runs, with a control signal flat; the % refers to the signal ratio). In short, it runs like this: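 Antagonist mode in DRD2-HEK293 cells: after compound addition with 0.1 mM Ro20-1724, cells received quinpirole (12 nM) and NKH477 (200 nM) for 30 min at room temperature; HTRF cAMP read after 1 h detection.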
Assay [18] is described as follows: p53 small molecule agonists, cell-based qHTS assay with human liver microsomes (AID 1963577).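 Note: p53 response element beta-lactamase reporter cells with liver microsomes plus NADPH.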 An outline of the steps:
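Metabolically competent format: test substances, human liver microsomes and NADPH (both 0.5 mg/mL final) incubated with p53RE-bla cells 16 h at 37 C. Beta-lactamase reporter signal then quantified by fluorescence.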

Assay [19] is described as follows: cAMP Responsive Elements (CRE) small molecule antagonists, cell-based qHTS assay (AID 1963591; active = well fitted inhibition curve with a large enough effect in the signal ratio in the repeat runs, not every such curve was filed as active; the % refers to the signal ratio). In short, it runs like this: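 HEK293T cells carrying a CRE-driven beta-lactamase reporter receive compound and NKH477 (0.25 uM final) for 3 h. Fluorescence from LiveBLAzer B/G FRET substrate is read after 2 h at room temperature.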
Assay [20] concerns the target Gonadotropin-releasing hormone receptor (Homo sapiens) (UniProt P30968). The experiment in a line: Human gonadotropin-releasing hormone receptor (GnRHR) small molecule agonists, calcium flux assay in GnRHR-HEK293 cells (AID 1920063). Note: nearly all actives have a fitted effect of over 35% in size. In short, it runs like this: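 We seeded human GnRHR-expressing HEK293 cells for 18 hours, loaded them with calcium dye for an hour at 37 C, added test compounds, and recorded fluorescence intensity kinetically for three minutes.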

KiSS-1 receptor (Homo sapiens), sequence (Q969F8 whole entry, looked up): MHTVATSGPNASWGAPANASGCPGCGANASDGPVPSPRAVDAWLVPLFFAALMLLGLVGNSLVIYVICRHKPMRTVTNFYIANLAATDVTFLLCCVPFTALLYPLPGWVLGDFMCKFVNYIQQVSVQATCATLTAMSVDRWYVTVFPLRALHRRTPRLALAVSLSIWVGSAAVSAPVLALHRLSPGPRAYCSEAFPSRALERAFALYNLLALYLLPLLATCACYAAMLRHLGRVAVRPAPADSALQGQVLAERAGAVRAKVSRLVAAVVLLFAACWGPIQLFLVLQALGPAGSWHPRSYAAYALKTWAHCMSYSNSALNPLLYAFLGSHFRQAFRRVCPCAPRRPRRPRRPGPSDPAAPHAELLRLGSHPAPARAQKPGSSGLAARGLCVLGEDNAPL
D(2) dopamine receptor (Homo sapiens), sequence (P14416 whole entry, looked up): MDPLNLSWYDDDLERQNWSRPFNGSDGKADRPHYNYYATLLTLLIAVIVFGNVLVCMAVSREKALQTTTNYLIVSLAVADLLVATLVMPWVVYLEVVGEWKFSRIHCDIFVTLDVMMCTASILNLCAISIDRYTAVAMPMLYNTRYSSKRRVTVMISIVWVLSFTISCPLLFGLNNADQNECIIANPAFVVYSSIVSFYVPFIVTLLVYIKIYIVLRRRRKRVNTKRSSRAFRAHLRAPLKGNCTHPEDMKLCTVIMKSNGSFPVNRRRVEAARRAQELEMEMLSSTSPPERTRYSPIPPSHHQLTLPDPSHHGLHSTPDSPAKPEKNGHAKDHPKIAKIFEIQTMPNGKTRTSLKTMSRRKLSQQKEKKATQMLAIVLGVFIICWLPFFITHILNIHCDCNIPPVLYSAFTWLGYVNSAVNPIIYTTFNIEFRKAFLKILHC
Muscarinic acetylcholine receptor M1 (Homo sapiens), sequence (P11229 whole entry, looked up): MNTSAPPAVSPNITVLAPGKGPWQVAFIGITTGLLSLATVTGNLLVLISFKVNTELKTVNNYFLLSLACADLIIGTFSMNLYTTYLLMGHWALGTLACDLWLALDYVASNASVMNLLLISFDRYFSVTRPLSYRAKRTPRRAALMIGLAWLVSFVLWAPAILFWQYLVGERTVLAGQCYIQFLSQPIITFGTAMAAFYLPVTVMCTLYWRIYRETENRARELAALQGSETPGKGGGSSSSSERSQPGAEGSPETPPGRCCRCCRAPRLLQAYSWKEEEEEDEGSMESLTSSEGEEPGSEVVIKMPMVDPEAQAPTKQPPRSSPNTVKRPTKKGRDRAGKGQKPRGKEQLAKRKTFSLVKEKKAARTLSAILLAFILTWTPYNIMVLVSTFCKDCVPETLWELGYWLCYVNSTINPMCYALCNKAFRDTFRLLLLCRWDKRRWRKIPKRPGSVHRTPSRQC
5-hydroxytryptamine receptor 2A (Homo sapiens), sequence (P28223 whole entry, looked up): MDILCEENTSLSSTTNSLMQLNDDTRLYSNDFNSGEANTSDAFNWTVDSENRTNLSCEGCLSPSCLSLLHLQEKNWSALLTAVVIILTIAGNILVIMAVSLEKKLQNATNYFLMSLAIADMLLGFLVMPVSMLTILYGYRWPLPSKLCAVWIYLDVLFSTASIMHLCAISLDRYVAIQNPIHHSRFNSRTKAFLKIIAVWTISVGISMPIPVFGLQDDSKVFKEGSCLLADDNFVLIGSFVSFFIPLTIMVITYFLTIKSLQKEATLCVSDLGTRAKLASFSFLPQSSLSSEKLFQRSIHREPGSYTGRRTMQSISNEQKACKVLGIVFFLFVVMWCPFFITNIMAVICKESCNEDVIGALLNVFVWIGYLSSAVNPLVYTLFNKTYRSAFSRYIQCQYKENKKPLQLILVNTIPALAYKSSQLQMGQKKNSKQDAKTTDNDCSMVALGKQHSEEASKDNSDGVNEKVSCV
Beta-2 adrenergic receptor (Homo sapiens), sequence (P07550 whole entry, looked up): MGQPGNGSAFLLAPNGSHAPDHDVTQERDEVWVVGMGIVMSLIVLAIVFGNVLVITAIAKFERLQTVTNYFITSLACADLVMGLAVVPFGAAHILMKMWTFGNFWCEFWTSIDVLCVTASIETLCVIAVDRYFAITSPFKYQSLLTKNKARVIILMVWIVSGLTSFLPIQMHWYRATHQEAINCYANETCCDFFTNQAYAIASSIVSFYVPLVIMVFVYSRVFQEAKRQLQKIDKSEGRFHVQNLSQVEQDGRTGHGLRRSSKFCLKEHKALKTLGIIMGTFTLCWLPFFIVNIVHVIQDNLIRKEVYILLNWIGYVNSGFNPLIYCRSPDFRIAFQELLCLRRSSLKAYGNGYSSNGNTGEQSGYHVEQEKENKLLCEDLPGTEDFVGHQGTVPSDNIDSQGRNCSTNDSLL
Gonadotropin-releasing hormone receptor (Homo sapiens), sequence (P30968 whole entry, looked up): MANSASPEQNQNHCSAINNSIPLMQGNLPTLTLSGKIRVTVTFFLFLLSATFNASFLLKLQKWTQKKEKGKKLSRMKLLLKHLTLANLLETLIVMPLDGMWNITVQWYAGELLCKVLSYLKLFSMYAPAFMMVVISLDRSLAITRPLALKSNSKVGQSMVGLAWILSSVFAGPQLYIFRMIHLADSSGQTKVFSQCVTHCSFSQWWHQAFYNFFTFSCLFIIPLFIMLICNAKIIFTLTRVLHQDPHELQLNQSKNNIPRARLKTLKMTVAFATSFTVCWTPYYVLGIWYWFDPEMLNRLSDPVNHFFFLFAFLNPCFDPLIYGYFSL

In the case of `COC(=O)C1=C(C)NC(C)=C(C(=O)O[C@@H]2CCCN(Cc3ccccc3)C2)[C@@H]1c1cccc([N+](=O)[O-])c1`, the Potency entry in assay [1], in assay [2], in [3], in assay [4], in [5] and in assay [6] was “inactive” in each case. Further, the Potency result in [7], in assay [8], in assay [9], in [10], in assay [11] and in assay [12] was “inactive” each time. Further, the Potency entry in [13], in assay [14], in assay [15], in assay [16] and in assay [17] was “inactive” throughout.

In the case of `O=C(CC(=O)C(F)(F)F)c1ccccc1`, the Potency in assay [1] is 49.2 µM (active); in assay [10] it was 49.7 µM (active); in [15] it was 13.9 µM (active). In addition, the Potency result in assay [2], in assay [3], in [18], in assay [5], in [7] and in [8] was “inactive” throughout. For the same compound, the Potency result in assay [9], in assay [11], in assay [12], in assay [13], in [19] and in assay [14] was “inactive” in each case. For the same compound, the Potency result in assay [16] and in [17] was “inactive” in each case.

For the compound `CC1=Nc2ccc3ccccc3c2C1(C)C`, the Potency in assay [1] was 68.6 µM (active). Moreover, the Potency result in assay [2], in assay [3], in assay [4], in [5], in [6] and in [7] was “inactive” each time. Moreover, the Potency entry in assay [10], in assay [11], in assay [16] and in assay [17] was “inactive” in each case.

As to `O=C1CCCCCCCCCCCCCCO1`, the Potency result in [20], in assay [2], in [3], in assay [18], in assay [4] and in [5] was “inactive” throughout. In addition, the Potency entry in assay [6], in [7], in [8], in assay [9], in assay [10] and in assay [11] was “inactive” in each case. Also, the Potency entry in assay [12], in assay [13], in assay [19], in [14] and in assay [17] was “inactive” each time.

With `C[C@@H]1CC[C@H]2C(C)(C)[C@H]3C[C@@]12CC[C@@]3(C)O`, the Potency entry in assay [20], in assay [2], in assay [3], in assay [18], in [4] and in assay [5] was “inactive” throughout. For the same compound, the Potency entry in assay [6], in assay [7], in assay [8], in [9], in assay [11] and in [12] was “inactive” in each case. The Potency result in assay [13], in assay [19], in assay [14] and in assay [17] was “inactive” each time. Besides, the Potency in assay [10] was 48.9 µM (active).

With `O=C(/C=C/c1ccccc1)NCCO`, the Potency entry in assay [1], in assay [2], in [5], in assay [6], in [7] and in [9] was “inactive” in each case. Further, the Potency entry in assay [11], in assay [12], in assay [13], in assay [19], in [14] and in [15] was “inactive” each time. The Potency result in [16] is “inactive”. Besides, the Potency in assay [10] was 21.3 µM (active).

Regarding `COC1=C(OC)C(=O)C(CCCCCCCCCCO)=C(C)C1=O`, in assay [1], the Potency is 10.6 µM (active). In addition, the Potency entry in [2], in assay [3], in assay [5], in [19], in assay [14] and in assay [15] was “inactive” throughout. Moreover, the Potency result in [16] and in assay [17] was “inactive” throughout.

As for `CC(=O)[C@]1(O)Cc2c(O)c3c(c(O)c2[C@@H](O[C@H]2C[C@H](N)[C@H](O)[C@H](C)O2)C1)C(=O)c1ccccc1C3=O`, the Potency in assay [1] is 2.66 µM (active). Also, the Potency entry in assay [2], in assay [3], in assay [7] and in assay [13] was “inactive” each time.
